This is a sample that favours compounds with a hit; in the whole collection about 4.5% have one here.
Rtt109 Vps75: blocks Candida albicans Rtt109/Vps75 acetyltransferase activity; actives 0.16% (n = 330,000); Q5AAJ8; purified Rtt109/Vps75, ThioGlo CoA-SH fluorescence, 4 h; inhibition, % at 34.9 µM;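 active = inhibition of at least 50% in every replicate; inconclusive = best replicate reaches 50% inhibition but some replicates fall short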
Target sequence (Q5AAJ8 whole entry, looked up): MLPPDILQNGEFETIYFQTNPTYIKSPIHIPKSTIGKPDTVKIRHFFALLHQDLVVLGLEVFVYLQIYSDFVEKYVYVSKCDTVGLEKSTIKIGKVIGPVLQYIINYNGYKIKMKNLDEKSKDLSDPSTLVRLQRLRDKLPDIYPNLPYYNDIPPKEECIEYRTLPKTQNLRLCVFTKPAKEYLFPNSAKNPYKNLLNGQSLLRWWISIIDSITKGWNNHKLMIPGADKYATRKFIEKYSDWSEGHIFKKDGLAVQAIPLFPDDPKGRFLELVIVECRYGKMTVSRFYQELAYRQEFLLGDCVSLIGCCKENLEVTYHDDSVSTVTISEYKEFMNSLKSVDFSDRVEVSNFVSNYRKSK
Efflux pump inh: blocks antifungal efflux pumps in multiplex yeast assay. inhibition, % at 10 µM. S. cerevisiae Candida pump triplex, Nile Red efflux. actives 0.44% (n = 330,000);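 active = plate passing quality check with inhibition over a set limit, or well fluorescence over plate mean plus 4 SD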;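 also: Nile Red retained in pooled yeast measured as flow cytometry median fluorescence; 0% = buffer negative control and 100% = Enniatin B positive control; higher means more Nile Red kept so more efflux inhibition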
GRK2 aptamer HTS: human GRK2 inhibition via aptamer displacement; P25098; bead flow cytometry, FAM-aptamer displacement from GRK2; inhibition of aptamer binding, % at 10 µM; actives 0.59% (n = 330,000);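 active = inhibition of aptamer binding above 40%, roughly 3 SD of noise, on plates passing a quality check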;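 also: median bead fluorescence of bound FAM aptamer so fluorescent compounds give negative values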
HDAC3 inhib: human HDAC3 inhibition; AID 2718; recombinant HDAC3, fluorogenic peptide/trypsin coupled, fluorescence; actives 0.15% (n = 320,000); inhibition, % at 8.3 µM; in the data active = inhibition above about 26%, passing the limit was not always enough; inconclusive = no clear call, values can overlap the other calls
ALR H2O2 inh: blocks human ALR sulfhydryl oxidase activity; AID 485317; purified ALR, DTT oxidation, H2O2 HRP-luminol luminescence; actives 3.8% (n = 290,000); inhibition, % (test concentration not listed);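 active = mean replicate inhibition above about 79%, with every replicate also reaching it, limit read from the data; inconclusive = only one of the two criteria met; inactive = mean below limit and not every replicate reaching it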
Target sequence (P55789 whole entry, looked up): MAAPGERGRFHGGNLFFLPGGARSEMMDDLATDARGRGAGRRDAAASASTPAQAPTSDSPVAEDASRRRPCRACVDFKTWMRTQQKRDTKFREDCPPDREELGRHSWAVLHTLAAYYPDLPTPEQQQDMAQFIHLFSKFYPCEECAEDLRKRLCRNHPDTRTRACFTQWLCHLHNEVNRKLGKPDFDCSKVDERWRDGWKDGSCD
Rce1 inh: yeast Ras-converting enzyme inhibition. Q03530. calls only. AID 2563. actives 0.27% (n = 290,000). yeast membranes, quenched prenylated peptide cleavage fluorescence;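 active = fall in fluorescence gain of 50% or more versus controls, with final raw signal at or below 3038400; inconclusive = same 50% fall but final raw signal above 3038400; inactive = fall in fluorescence gain under 50%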;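 also: plate controls were neutral control wells for no effect and wells lacking membranes for full effect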
The depositor's hits bear a star; i = inactive; ? = inconclusive; nt = no result given; + = active, no number.

SMILES	Rtt109 Vps75	Efflux pump inh	GRK2 aptamer HTS	HDAC3 inhib	ALR H2O2 inh	Rce1 inh
CCC(C)N1CC(O)=C(c2nc3ccccc3[nH]2)C1=N (stereo not drawn)	3.0	-0.1	2.0	2.3	81.7*	i
Cc1ccc(SC[C@H](C)CN2CC[C@H](C(C)(C)C)CCC2=O)cc1	8.6	0.1	0.0	18.0	-1.2	i
O=C(O)c1ccccc1-c1ccccc1C(=O)Nc1ccc2c(c1)CCC2	5.9	0.0	3.0	-2.3	26.2	i
Cc1c(OCC(=O)NC(Cc2ccc(Cl)cc2)C(=O)O)ccc2c1oc(=O)c1ccccc12 (stereo not drawn)	-4.9	0.2	0.0	-19.8	88.2*	i
O=c1oc2ccccc2n1CSc1nc2ccccc2s1	13.8	0.1	0.0	1.6	-9.6	i
COc1ccc(C(=S)Nc2ccc(N(C)C)cc2)cc1	-11.6	-0.1	0.0	-7.5	99.2*	i
O=C(NCC(c1ccco1)N1CCc2ccccc21)c1ccccc1Cl (stereo not drawn)	8.8	-0.2	0.0	9.8	98.4*	i
CCc1ccc(-c2nc(CN3CCCC(C(=O)NCCc4ccc(OC)c(OC)c4)C3)c(C)o2)cc1 (stereo not drawn)	-5.2	0.1	0.0	-1.7	nt	i
CN1CCN(C(=O)c2ccc3c(c2)N(Cc2ccccc2)CCS3)CC1	5.5	0.0	1.0	-11.4	98.5*	i
COc1cccc2c(N/N=C/c3ccccc3)cc(C)nc12	6.3	0.2	1.0	3.3	87.1*	i
COc1cc(NS(=O)(=O)c2ccc(Nc3nc(-c4ccccc4)cs3)cc2)nc(OC)n1	0.8	-0.2	3.0	?	96.1*	i
CC(=O)c1c(C)[nH]c(C(=O)OCc2cccc(C)c2)c1C	5.1	-0.1	0.0	6.0	-4.4	i
Nc1c(Cl)ncnc1N/N=C/c1cccc(O)c1	-1.8	-0.1	0.0	3.0	97.2*	i
Cc1ccc(NC(=S)NNC(=O)c2cccc([N+](=O)[O-])c2)cc1Cl	0.9	-0.1	0.0	5.8	87.8*	i
Cc1c(NC(=O)c2ccc(=O)oc2)c(=O)n(-c2ccccc2)n1C	13.1	0.0	1.0	7.4	88.2*	i
Cc1ccccc1CSCC(=O)N/N=C/c1cccs1	-10.2	-0.1	0.0	11.5	97.9*	nt
COc1cc2oc(-c3ccc(O)cc3)cc(=O)c2c(O)c1OC	5.3	0.3	5.0	1.5	98.0*	i
CCCCN(c1ccccc1)S(=O)(=O)c1cccc2cccnc12	-5.9	0.0	1.0	-2.0	nt	i
CC1(c2ccc([N+](=O)[O-])cc2)NC(=O)N(CC(=O)Nc2cccnc2Cl)C1=O (stereo not drawn)	13.6	0.0	1.0	0.2	-14.5	i
Cc1cc(NS(=O)(=O)c2ccc(Nc3nc(-c4ccc(C)c(C)c4)cs3)cc2)no1	-6.3	0.0	1.0	1.2	30.7	i
CN(CC(=O)Nc1ccc(N2CCOCC2)cc1)CC(=O)Nc1ccc([N+](=O)[O-])cc1Br	-7.0	0.6	4.0	-0.8	-0.8	i
CCN(CC)c1ccc(/C=N\NC(N)=O)cc1	-5.3	-0.1	2.0	1.1	98.5*	i
O=C(CSc1ccsc1[N+](=O)[O-])Nc1cc(F)ccc1F	4.3	nt	nt	nt	nt	i
COc1ccc(-c2oc3ccc(N4CCOCC4)cc3c2/C=C/c2ccc(OC)c(OC)c2)cc1	-8.6	0.1	3.0	6.3	-6.4	+
C=C(C)CNC(=S)N/N=C/c1ccc(N2CCOCC2)cc1	nt	-0.2	1.0	-20.3	?	i
SMILES	Rtt109 Vps75	Efflux pump inh	GRK2 aptamer HTS	HDAC3 inhib	ALR H2O2 inh	Rce1 inh
Cc1ccc(SCC(=O)O/N=C(\N)c2ccc([N+](=O)[O-])cc2)cc1	-10.6	-0.3	0.0	5.6	97.9*	i
Cc1c(C(=O)N2CCC[C@H]2CO)oc2c(F)cccc12	56.7*	-0.1	0.0	0.6	nt	i
CCCSc1nc2cc(C)c(C)cc2n1CC(C)O (stereo not drawn)	3.2	0.0	0.0	4.3	-2.5	i
COc1ccc(N2CCN(C(=O)NC3CCCCC3)CC2)cc1	-0.4	0.5	2.0	6.9	80.8*	i
O=C(Cc1ccccc1F)Nc1cc(Cl)ccc1N1CCCC1	-0.5	0.2	0.0	-0.3	nt	i
C[C@H]1CN([C@@H](C)CO)C(=O)c2cccc(NS(=O)(=O)c3cn(C)cn3)c2O[C@H]1CN(C)S(C)(=O)=O	-3.1	-0.5	1.0	3.9	4.2	nt
CCN(c1ccccc1)c1nc(Cl)nc2c1cnn2C	0.2	nt	nt	nt	nt	nt
CCC(C)(C)C1CCc2[nH]nc(C(=O)NCCCNC(=O)OC(C)(C)C)c2C1 (stereo not drawn)	-3.2	0.2	0.0	5.3	-11.1	nt
CC(=O)Nc1ccc(SCC(=O)O)cc1	-1.4	0.0	1.0	-1.0	53.5	i
O=C(CCSc1ccc(Cl)cc1)N1CCN(c2ccc(O)cc2)CC1	26.6	-0.1	4.0	nt	99.5*	i
Cc1cc(C)cc(N(CCC#N)C(=O)CSc2nc3nc(C)cc(C)n3n2)c1	-0.9	0.0	1.0	-5.9	-0.9	i
CCN1/C(=C/C=C/C=C/c2sc3ccccc3[n+]2CC)Sc2ccccc21	nt	0.8*	89.0*	36.0*	nt	i
CC(=O)CSc1nc2ccccc2s1	1.9	-0.1	1.0	1.1	98.1*	i
NC(=O)c1ccccc1NC(=O)COC(=O)CSCc1cccc(Cl)c1	-4.3	-0.1	0.0	1.2	-10.5	nt
Cc1ccc(Cl)cc1N1CCN(S(=O)(=O)c2ccc3c(c2)CC(=O)N3C)CC1	0.8	0.2	3.0	-1.6	6.0	i
COc1cccc(N2CCN(C(=O)NC3CCCCC3)CC2)c1	-0.8	0.6	0.0	-1.5	76.9*	nt
COc1ccc(C(=O)N2CCN(S(=O)(=O)c3ccc(Br)cc3)CC2)cc1	4.3	-0.4	4.0	2.0	-13.5	nt
Cc1cc(NS(=O)(=O)c2ccc(Nc3nc(-c4ccc(O)cc4)cs3)cc2)no1	25.7	0.1	2.0	8.7	100.3*	i
C/C(=N\NS(=O)(=O)c1ccc(Cl)cc1)c1ccc(O)cc1	nt	0.0	0.0	2.1	95.7*	nt
CCOC(=O)CCc1c(C)n(CC)c2cc(-c3ccccc3OC)nn2c1=O	2.0	-0.1	0.0	-67.1	-2.2	i
CC(=O)c1cccc(NC(=O)CSc2nnc(C(C)N(C)C)n2Cc2ccccc2)c1 (stereo not drawn)	19.8	0.0	0.0	1.6	nt	i
CCCCCC(=O)Nc1cccc(C2=NOC3(C2)C[C@H](C(N)=O)N(C(=O)CCCCC)C3)c1 (stereo partly drawn)	0.0	0.0	1.0	1.2	nt	i
CCCCC(NC(=O)Cc1c(C)c2cc3c(-c4ccccc4)coc3c(C)c2oc1=O)C(=O)O (stereo not drawn)	1.3	-0.2	0.0	0.7	97.9*	i
O=C1CSC(=S)N1/N=C/c1cc(Br)ccc1O	nt	0.3	1.0	4.0	97.6*	i
Cn1c(SCC(=O)c2ccc(O)c(O)c2)nnc1-c1ccccc1	-1.0	-0.2	1.0	-0.7	93.1*	i
c1ccc(-n2cnc3cc(NCc4cccs4)ccc32)cc1	-2.8	0.1	0.0	-18.5	97.3*	i
